From PubChem
DT40 TDP1 CPT – growth inhibition of DT40 Tdp1-/-;hTDP1 cells with camptothecin (screen for TDP1 inhibitors); hit rate 12% among 420,000; Potency, µM (series often up to 46.2 µM), inactives show at the highest dose activity change, negative = growth inhibition, usual class: inhibitors; AID 686979; chicken DT40 Tdp1-/-;hTDP1 cells + 20 nM CPT, ATP luminescence, 48 h; further: potency means the concentration at half of the fitted maximal effect; on the % scale 0 is the no-effect control and ±100 the full control effect; nearly all actives have a fitted effect of over 55% in size
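Cell growth measured by CellTiter-Glo luminescence after a minimum 48 h, 37 C compound exposure with 20 nM CPT in Tdp1-knockout DT40 cells stably expressing hTDP1, seeded 400/well; qHTS titration format.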
ClpP mod – qHTS Assay for Activators of ClpP | hit rate 1.9% among 340,000 | AID 651965, 2013 | Potency, µM (titrated, usually from 57.5 µM), for inactives: top-dose activity change, negative = active | purified B. subtilis ClpP, FRET peptide cleavage, 20 min; active means well fitted falling curve with a large enough effect; inconclusive means small, poorly fitted or top-dose-only effect; inactive means no such curve, though single readings can be large or run the other way; further: potency means the concentration at half of the fitted maximal effect; the source files actives as falling curves though it sought activators and does not explain the sign; nearly all actives have a fitted effect of over 65% in size
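ClpP 10 microg/mL final, pH 8 Tris/KCl buffer with BSA, glycerol, Tween-20; compound pinned in; FRET-FV substrate; RT 20 min; Ex320/Em430; ΔFRET vs ADEP 5.8 microM, DMSO, no enzyme.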
DRD3 antagonist – blocks the human D3 dopamine receptor. D3R cells, DiscoveRx beta-arrestin luminescence, antagonist mode; hits give low values. max response, negative = inhibition, %. hit rate 2.5% among 360,000; in the data active means max response below about -50%; inconclusive means no clear call, values can overlap the other calls; further: on the % scale 0 is the no-effect control and ±100 the full control effect
Target sequence (P35462 whole entry, looked up): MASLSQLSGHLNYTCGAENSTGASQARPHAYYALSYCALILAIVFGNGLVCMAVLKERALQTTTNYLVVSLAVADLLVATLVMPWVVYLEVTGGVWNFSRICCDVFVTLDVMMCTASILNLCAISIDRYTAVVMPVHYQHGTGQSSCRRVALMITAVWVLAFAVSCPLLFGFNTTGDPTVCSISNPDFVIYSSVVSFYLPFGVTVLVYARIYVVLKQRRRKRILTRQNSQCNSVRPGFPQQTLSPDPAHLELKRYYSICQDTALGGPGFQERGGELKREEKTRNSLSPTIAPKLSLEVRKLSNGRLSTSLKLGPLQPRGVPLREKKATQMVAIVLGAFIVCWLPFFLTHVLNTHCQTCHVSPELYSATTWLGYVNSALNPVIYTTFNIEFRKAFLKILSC
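Cells expressing the human receptor were seeded at 1500 cells/well, incubated overnight at 37 degrees C in 5% CO2, then exposed to library compounds with dopamine controls for 90 minutes at 37 degrees C before luminescent detection.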
IL1B secr inh – inflammasome signaling inhibition, IL-1 beta readout; activity change, % at 57.5 µM; hit rate 4.7% among 360,000; THP-1 LPS/ATP IL-1B secretion, AlphaLISA, 16 h; hits give low values; in the data active means activity change below about -50%; inconclusive means mostly about -30% to -49%; further: on the % scale 0 is the no-effect control and ±100 the full control effect
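Secreted IL-1B measured by AlphaLISA bead assay after 16 h compound exposure of THP-1 cells; compounds (final up to 57.5 uM) added 1 h before LPS (250 ng/mL) and ATP (1.25 mM) stimulation; lower signal means less secretion.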
DT40 TDP1 no CPT – qHTS for Inhibitors of human tyrosyl-DNA phosphodiesterase 1 (TDP1): qHTS in cells in absence of CPT. DT40 Tdp1-/- hTDP1 cells, no CPT, ATP luminescence, 48 h. Potency, µM (series often up to 46.2 µM), for the others: at the top dose activity change, negative = growth inhibition, hits mostly inhibitors. hit rate 15% among 420,000. AID 686978, 2013; further: potency means the concentration at half of the fitted maximal effect; on the % scale 0 is the no-effect control and ±100 the full control effect; nearly all actives have a fitted effect of over 55% in size
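Luminescent ATP content (CellTiter-Glo) served as the growth readout. Knockout chicken DT40 cells expressing human TDP1 were exposed to compounds without camptothecin for a minimum 48 hr at 37 °C.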
D3 ag – D3 dopamine receptor (human) agonism. P35462. D3R DiscoveRx beta-arrestin cells, luminescence, 90 min. max activation, %. hit rate 0.58% among 410,000. AID 652048; in the data active means max activation above about 30%; further: 0% is about no effect
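Cells at 1500/well, incubated overnight, then treated with pinned compounds (dopamine as control) for 90 min at 37 degrees C. DiscoveRx reagent added for 30 - 60 minutes at room temperature; luminescence read.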
Starred values were filed as active, the others as inactive; ? = inconclusive; nt = no result shown; ! = a repeat was not active. Most compounds without a hit are left out; they make up all but 21% or so of the library. Unless noted, the call rests on the fitted dose curve; in most records, active means well fitted inhibition curve with a large enough effect; inconclusive means small, poorly fitted or top-dose-only effect; inactive means flat fitted curve, though single readings scatter.

SMILES	DT40 TDP1 CPT	ClpP mod	DRD3 antagonist	IL1B secr inh	DT40 TDP1 no CPT	D3 ag
CCC(c1nnnn1C1CCCCC1)N(Cc1ccco1)Cc1cc2ccc(OC)cc2[nH]c1=O (configuration not stated)	?	?	-3	-58*	16µM*	4
Cc1noc(C(=O)Nc2cccc(Cl)c2)c1Cl	7%	-13%	-24	30	0%	0
CCOC(=O)c1cc(-c2csc(-c3ccc(C(C)(C)C)cc3)n2)on1	-30%	1%	6	42	?	32*
CC(CNS(=O)(=O)c1ccc2c(c1)CC(=O)N2C)c1ccccc1 (configuration not stated)	?	1%	-5	7	?	1
COc1cccc(/C=C2\SC(=S)N(CCCC(=O)N3CCCCC3)C2=O)c1	?	-2%	-5	5	?	-4
CNc1ccc(Br)cc(C(=O)/C=C/c2cccc(OC)c2)c1=O	13µM*	-9%	-7	-101*	7.3µM*	-1
O=S(=O)(NCCc1csc(-c2cccnc2)n1)c1ccc(Cl)s1	12µM*	-27%	-2	16	23µM*	-6
O=C(CN1CCN(S(=O)(=O)c2cccs2)CC1)NCC1CCCCC1	-20%	1%	16	21	-10%	4
O=S1(=O)c2cccc3cccc(c23)N1CCCN1CCN(c2ccc(F)cc2)CC1	?	nt	nt	nt	21µM*	-13
COc1cc(C(=O)Nc2nnc(S(=O)(=O)N3CCCCCC3)s2)cc(OC)c1OC	-2%	-4%	-7	-8	-3%	-12
CC(C)(C)N(Cc1ccccc1)C(=O)COC(=O)CNS(=O)(=O)c1ccc2ccccc2c1	-14%	-1%	-8	22	-19%	-15
COCCCN(C(=O)CC1OC(=O)c2ccccc21)c1c(N)n(Cc2ccccc2)c(=O)[nH]c1=O (configuration not stated)	5%	-5%	4	1	4%	3
COc1ccc(C(=O)CN2CCN(CCN3C(=O)c4cccc5cccc(c45)C3=O)CC2)cc1	?	?	-6	-20	21µM*	-4
O=C1c2ccccc2C(=O)N1CCCc1cn(C[C@H]2CC[C@H](Cn3cc(CCCN4C(=O)c5ccccc5C4=O)nn3)O2)nn1	-22%	-2%	52	-6	?	16
CN1/C(=C/c2cc[n+](C)c3ccccc23)C=Cc2ccccc21	0.46µM*	nt	-18	-97*	0.18µM*	-11
Cc1ccc(Cl)cc1NC(=O)CN1C(=O)c2cccc3cccc1c23	-1%	-9%	nt	nt	-9%	-2
CCn1nc(C)c(CNC(=O)C2CCC(=O)N(CCc3ccc(Cl)cc3)C2)c1C (configuration not stated)	-15%	0%	-20	-6	-5%	-1
O=c1[nH]c(Nc2ccccc2)cc2ccccc12	-25%	28µM*	24	-7	?	-6
Cc1ccc(C)c(S(=O)(=O)c2c(N)n(/N=C/c3ccco3)c3nc4ccccc4nc23)c1	?	7.9µM*	-10	?	?	7
COc1cccc(NC(=O)CN(C)C(=O)c2cccc(S(=O)(=O)N3CC4(C)CC3CC(C)(C)C4)c2)c1 (configuration not stated)	?	-2%	-13	-18	?	-2
COc1ccc(CCNC(=O)CC(C)(C)CC2=NS(=O)(=O)c3ccccc3N2)cc1OC	-16%	-1%	-5	-9	16%	-2
CCN(CC)CCOC(=O)c1ccc(Cl)cc1	-12%	1%	-83*	6	-24%	-9
Cc1cccc2cc(C(c3nnnn3CC3CCCO3)N3CCOCC3)c(=O)[nH]c12 (configuration not stated)	7%	?	2	-12	-4%	10
O=C(Cc1ccc(Cl)cc1)Nc1cccc(S(=O)(=O)Nc2ccccc2F)c1	-7%	-2%	4	-12	?	0
CCc1ccc(N(C(=O)c2snc(C(N)=O)c2N)C(C(=O)NCC2CCCO2)c2cccs2)cc1 (configuration not stated)	?	nt	24	14	21µM*	8
Cc1cc(C)c(C)c(S(=O)(=O)N2CCN(c3ncnc4ccccc34)CC2)c1C	10µM*	-7%	82	9	8.2µM*	23
Cc1ccc(NS(=O)(=O)c2cccc(C(=O)NNC(=O)c3ccco3)c2)c(C)c1	-23%	-4%	-19	-7	?	-10
